From PubChem BioAssay (NCI)
This is part of a sample that, as a whole, favours compounds with a hit. Of some 83,000 tested, about 20% had one in any assay.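 Activity criterion: percent growth below 10, measured after cells in 96-well plates were exposed to a single compound concentration for 48 hours.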 Calls of active or inactive are those of the source.

Columns and labels:
Assay in all cases: NCI-60 one-dose screen, 48 h (100 = growth as untreated, 0 = no growth, -100 = all killed)
Conditions in all cases: 10 µM unless noted
T-47D breast = tested on: T-47D breast
BT-549 breast = tested on: BT-549 breast
MDA-MB-435 melanoma = tested on: MDA-MB-435 melanoma
MCF7 breast = tested on: MCF7 breast
HCT-116 colon = tested on: HCT-116 colon
HCC-2998 colon = tested on: HCC-2998 colon
KM12 colon = tested on: KM12 colon
MDA-MB-468 breast = tested on: MDA-MB-468 breast

Measured: growth

CC(=O)Nc1cccc(Nc2nc(NCc3ccccc3)c3ccccc3n2)c1
active: T-47D breast -60.1% | BT-549 breast -86.8% | MDA-MB-435 melanoma -92.8% | MCF7 breast -77.2% | HCT-116 colon -74.7% | HCC-2998 colon -98.8% | KM12 colon -66% | MDA-MB-468 breast -93.7%

N/C(=N\c1nc2ccccc2s1)NC(=O)NCCCCCCO
inactive: BT-549 breast 21.4% | MDA-MB-435 melanoma 41.2% | MCF7 breast 30% | HCT-116 colon 36.9% | HCC-2998 colon 82% | KM12 colon 55.1%
active: T-47D breast 9.9% | MDA-MB-468 breast 2.33%

CNC(=O)c1cccc(NC(=O)c2ccc3c(c2)nnn3/C(C#N)=C/c2ccccn2)c1
active: T-47D breast -70.4% | BT-549 breast -98.7% | MCF7 breast -77.2% | HCT-116 colon -89% | HCC-2998 colon -92.7% | MDA-MB-468 breast -85.5%
inactive: MDA-MB-435 melanoma 11.5% | KM12 colon 55.9%

S=C(Nc1ccccc1)Nc1ccc(OCc2nc3ccccc3[nH]2)cc1
inactive: T-47D breast 36.1% | BT-549 breast 49.4% | MDA-MB-435 melanoma 24.6% | MCF7 breast 20.2% | HCT-116 colon 35.6% | HCC-2998 colon 17.3% | MDA-MB-468 breast 21.9%
active: KM12 colon -32%

CC(C)c1ccc2c(N)c(C(=O)Nc3cccc(C(F)(F)F)c3)sc2n1
inactive: T-47D breast 51.8% | BT-549 breast 112% | MDA-MB-435 melanoma 82.5% | MCF7 breast 70.3% | HCT-116 colon 81.4% | HCC-2998 colon 73.1% | KM12 colon 43.2% | MDA-MB-468 breast 13.2%

CCOC(=O)C1=C(N)N(c2ccccc2)C2=C(C(=O)CC(C)(C)C2)C1c1ccccc1Cl (stereo not given)
inactive: T-47D breast 52% | BT-549 breast 78.6% | MDA-MB-435 melanoma 73.1% | MCF7 breast 56.5% | HCT-116 colon 41.3% | HCC-2998 colon 85.6% | KM12 colon 58.4% | MDA-MB-468 breast 50.2%

COc1ccc([C@H](C)Nc2nc(Cl)nc3ccccc23)cc1
inactive: T-47D breast 49.4% | BT-549 breast 60.3% | MDA-MB-435 melanoma 45.8% | MCF7 breast 28.8% | HCT-116 colon 20.9% | HCC-2998 colon 93.6% | KM12 colon 43% | MDA-MB-468 breast 15.1%

Cn1cc(-c2nc(N)nnc2-c2c[nH]c3ccc(Br)cc23)c2cccnc21
inactive: T-47D breast 62.5% | BT-549 breast 33.9% | MDA-MB-435 melanoma 12% | MCF7 breast 21.4% | HCT-116 colon 21.2% | HCC-2998 colon 77% | KM12 colon 33.9% | MDA-MB-468 breast 44.6%

CC1=C(C(=O)c2ccccc2)C(c2cccc(Cl)c2Cl)n2c(nc3ccccc32)N1 (stereo not given)
active: MDA-MB-468 breast -38.3%
inactive: T-47D breast 76.6% | BT-549 breast 52.4% | MDA-MB-435 melanoma 72.1% | MCF7 breast 26.7% | HCT-116 colon 50.1% | HCC-2998 colon 88% | KM12 colon 92%

O=C(COc1ccc(NC(=O)Nc2ccc(Cl)cc2)cc1)N/N=C/c1ccccc1
active: T-47D breast -81.6% | BT-549 breast -51.4% | MDA-MB-435 melanoma -88.5% | MCF7 breast -78.6% | HCT-116 colon -40% | HCC-2998 colon -77.4% | KM12 colon -70.3% | MDA-MB-468 breast -94.4%

COc1ccc2nc(Nc3cccc(NC(=O)c4ccc(CN5CCCN(C)CC5)c(C(F)(F)F)c4)c3)ccc2c1
active: T-47D breast -44.6% | BT-549 breast -61.4% | MDA-MB-435 melanoma -42.8% | MCF7 breast -62.8% | HCT-116 colon -47.1% | HCC-2998 colon -62.6% | KM12 colon -47.5% | MDA-MB-468 breast -71.1%

CCOC(=O)C1=C(N)N(c2ccccc2)C2=C(C(=O)CC(C)(C)C2)C1c1ccc(N2CCOCC2)cc1 (stereo not given)
inactive: T-47D breast 93.7% | BT-549 breast 103% | MDA-MB-435 melanoma 104% | MCF7 breast 90.7% | HCT-116 colon 99.1% | HCC-2998 colon 108% | KM12 colon 105% | MDA-MB-468 breast 89.6%

Cc1ccc2c(N)c(C(=O)Nc3ccc(-c4ccccc4)cc3)sc2n1
inactive: T-47D breast 29.5% | BT-549 breast 53.2% | MDA-MB-435 melanoma 69.1% | MCF7 breast 43.2% | HCT-116 colon 29.5% | HCC-2998 colon 101% | KM12 colon 77.3% | MDA-MB-468 breast 17.8%

Cc1cc2nc3c([nH]c2cc1C)c1ccc(=O)cc1n3CCN(C)C
inactive: T-47D breast 60% | BT-549 breast 65.5% | MDA-MB-435 melanoma 45% | MCF7 breast 12% | HCT-116 colon 14.4% | HCC-2998 colon 26.8% | KM12 colon 43.4% | MDA-MB-468 breast 43%

N#Cc1c(-c2ccc(Cl)cc2)nc2n[nH]c(-c3ccc(Cl)cc3)c2c1-c1ccc(C(F)(F)F)cc1
active: T-47D breast -2.6% | BT-549 breast -40% | MDA-MB-435 melanoma -29.7% | MCF7 breast -4.6% | HCT-116 colon -63.3% | HCC-2998 colon -38.9% | KM12 colon -11% | MDA-MB-468 breast -45%
